Assay results: PubChem BioAssay (NCI)
The panel holds about 79,000 compounds, 15% with a hit somewhere; the sample as a whole holds those more often. The source made the active and inactive calls. No stated cut-off is given here; in the data, active means growth inhibition above about 70%; inactive means the rest.

Columns and labels:
[1] = NCI Yeast Anticancer Drug Screen. Data for the wt1 strain (AID 149);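 further: 0% = growth of vehicle-treated wt1 cultures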; settings: S. cerevisiae wt1 strain (SPY 50644) growth inhibition, stronger effect = higher value
How it was run: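 Compounds are added to wt1 yeast cultures. Growth is then measured. Inhibition is expressed relative to vehicle-treated controls.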

[2] = NCI Yeast Anticancer Drug Screen. Data for the rad50EPP+ strain (AID 151);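 further: 0% = growth of vehicle-treated control cultures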; settings: S. cerevisiae rad50 mutant strain, stronger effect = higher value
How it was run: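 One strain with a rad50 alteration (rad50EPP+) was compound-treated, its growth then compared to that of vehicle controls.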

[3] = NCI Yeast Anticancer Drug Screen. Data for the mgt1 strain (AID 153); settings: S. cerevisiae mgt1 mutant growth inhibition, stronger effect = higher value
How it was run: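 After exposure of the mgt1 yeast mutant to compound, growth was measured and reported as inhibition compared with vehicle controls.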

[4] = NCI Yeast Anticancer Drug Screen. Data for the rad50 strain (AID 155);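 further: 0% = growth of vehicle-only cultures of the same strain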; settings: S. cerevisiae rad50 strain growth inhibition, stronger effect = higher value
How it was run: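 Inhibition values express reduced yeast growth in compound-treated cultures relative to vehicle-treated controls.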

[5] = NCI Yeast Anticancer Drug Screen. Data for the mec2-1 strain (AID 157); settings: S. cerevisiae mec2-1 strain, stronger effect = higher value
How it was run: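 Test agents were screened against the mec2-1 yeast strain, with defined DNA repair or cell cycle alteration. Growth was scored as inhibition against vehicle-only controls.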

[6] = NCI Yeast Anticancer Drug Screen. Data for the rad14 strain (AID 159);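 further: 0% = growth of vehicle-treated control cultures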; settings: S. cerevisiae rad14 strain growth inhibition, stronger effect = higher value
How it was run: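 A mutant yeast strain defective in DNA damage repair is treated with compound; inhibition of its growth is scored against untreated, vehicle-exposed cultures.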

[7] = NCI Yeast Anticancer Drug Screen. Data for the sgs1 mgt1 strain (AID 161);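 further: 0% = growth of cultures given vehicle only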; settings: S. cerevisiae sgs1 mgt1 strain, stronger effect = higher value
How it was run: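 Genetically altered yeast, compound exposure, growth inhibition relative to vehicle.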

[8] = NCI Yeast Anticancer Drug Screen. Data for the CLN2oe strain (AID 163);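 further: 0% = growth of vehicle-only control cultures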; settings: S. cerevisiae CLN2oe strain, stronger effect = higher value
How it was run: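 Here, growth inhibition in a cell-cycle-altered yeast strain after compound exposure was quantified against vehicle control growth.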

[9] = NCI Yeast Anticancer Drug Screen. Data for the cln2 rad14 strain (AID 165);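 further: 0% = growth equal to vehicle treated cultures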; settings: S. cerevisiae cln2 rad14 strain, stronger effect = higher value
How it was run: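 Growth of compound-exposed yeast (cln2 rad14 genotype) measured and expressed as inhibition relative to vehicle.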

[10] = NCI Yeast Anticancer Drug Screen. Data for the bub3 strain (AID 167); settings: S. cerevisiae bub3 mutant strain, stronger effect = higher value
How it was run: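 Steps: expose the mutant yeast strain to compound; grow alongside vehicle-treated cultures; measure growth; express inhibition against the vehicle cultures.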

[11] = NCI Yeast Anticancer Drug Screen. Data for the wt2 strain (AID 169);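 further: 0% = growth of vehicle-treated yeast cultures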; settings: S. cerevisiae wt2 strain growth inhibition, stronger effect = higher value
How it was run: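 Genetically defined yeast strains from a DNA-repair/cell-cycle panel were used. Compound-exposed yeast growth was measured, and the inhibition was calculated relative to vehicle treatment.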

[12] = NCI Yeast Anticancer Drug Screen. Data for the mlh1 strain (AID 171);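 further: 0% = growth of vehicle-treated control cultures of the same strain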; settings: S. cerevisiae mlh1 strain growth inhibition, stronger effect = higher value
How it was run: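 Here the genetically defined yeast mutant is grown with each compound, and the extent to which its growth falls below that of vehicle-exposed cells is reported.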

[13] = NCI Yeast Anticancer Drug Screen. Data for the sgs1 strain (AID 173);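 further: 0% = growth of vehicle-only control cultures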; settings: S. cerevisiae sgs1 mutant, stronger effect = higher value
How it was run: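 Relative growth inhibition, referenced to vehicle, was determined in a yeast strain with a defined alteration affecting DNA damage repair or cell cycle control after compound exposure.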

[14] = NCI Yeast Anticancer Drug Screen. Data for the mlh1 rad18 strain (AID 175); settings: S. cerevisiae mlh1 rad18 strain growth inhibition, stronger effect = higher value
How it was run: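 In this whole-cell yeast screen, a strain with altered DNA damage repair is challenged with compound, and its growth is measured against matched vehicle-treated controls.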

[15] = NCI Yeast Anticancer Drug Screen. Data for the rad18 strain (AID 177); settings: S. cerevisiae rad18 mutant growth inhibition, stronger effect = higher value
How it was run: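 Screen uses a yeast strain with a defined lesion in DNA damage repair; compound effect is read as loss of growth compared to untreated vehicle cultures.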

[16] = NCI Yeast Anticancer Drug Screen. Data for the rad52 strain (AID 147);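 further: 0% = growth of vehicle-treated control cultures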; settings: S. cerevisiae rad52 mutant growth inhibition, stronger effect = higher value
How it was run: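 Measured: yeast growth inhibition. System: strain with a defined DNA damage repair alteration. Reference: vehicle-treated control cultures.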

[17] = at 5.0 µM (retest, dose inferred, filed as 0.5)
[18] = at 50.0 µM (retest, dose inferred, filed as 5.0)

Measured: growth inhibition

CO[C@@]1([C@@H](Cl)c2ccccc2)C(=O)N(C)/C(=C\c2ccccc2)C(=O)N1C
inactive: [1]; at 1.2 µM 0% | [1]; at 3.7 µM 0% | [1]; at 11.0 µM -2% | [1]; at 33.0 µM -1% | [1]; at 100.0 µM -1% | [2]; at 1.2 µM -1% | [2]; at 3.7 µM -3% | [2]; at 11.0 µM -6% | [2]; at 33.0 µM 0% | [2]; at 100.0 µM 5% | [3]; at 1.2 µM -1% | [3]; at 3.7 µM -1% | [3]; at 11.0 µM -1% | [3]; at 33.0 µM 39% | [3]; at 100.0 µM 50% | [4]; at 1.2 µM 2% | [4]; at 3.7 µM 6% | [4]; [17] -12% | [4]; at 11.0 µM 9% | [4]; at 33.0 µM 11% | [4]; [18] 14% | [4]; at 50.0 µM -7.3% | [4]; at 100.0 µM 15% | [5]; at 1.2 µM -3% | [5]; at 3.7 µM -1% | [5]; [17] -2% | [5]; at 11.0 µM 0% | [5]; at 33.0 µM 4% | [5]; [18] 4% | [5]; at 50.0 µM 11% | [5]; at 100.0 µM 8% | [6]; at 1.2 µM 1% | [6]; at 3.7 µM 3% | [6]; at 11.0 µM 8% | [6]; at 33.0 µM 10% | [6]; at 100.0 µM 11% | [7]; [17] -13% | [7]; at 50.0 µM 43.6% | [8]; at 1.2 µM -1% | [8]; at 3.7 µM 0% | [8]; at 11.0 µM -1% | [8]; at 33.0 µM 5% | [8]; at 100.0 µM 7% | [9]; [17] -8% | [9]; [18] 15% | [9]; at 50.0 µM 36.1% | [10]; at 1.2 µM -1% | [10]; at 3.7 µM -3% | [10]; [17] -11% | [10]; at 11.0 µM 0% | [10]; at 33.0 µM 10% | [10]; [18] 20% | [10]; at 50.0 µM -6.35% | [10]; at 100.0 µM 19% | [11]; at 1.2 µM 2% | [11]; at 3.7 µM 0% | [11]; at 11.0 µM -1% | [11]; at 33.0 µM 48% | [12]; at 1.2 µM 0% | [12]; at 3.7 µM -2% | [12]; at 11.0 µM -1% | [12]; at 33.0 µM 9% | [12]; at 100.0 µM 67% | [13]; at 1.2 µM -2% | [13]; at 3.7 µM -3% | [13]; at 11.0 µM -1% | [13]; at 33.0 µM 35% | [14]; [17] -10% | [14]; [18] 10% | [14]; at 50.0 µM 9% | [15]; at 1.2 µM 0% | [15]; at 3.7 µM 0% | [15]; at 11.0 µM -1% | [15]; at 33.0 µM 4% | [15]; at 100.0 µM 9%
active: [7]; [18] 96% | [11]; at 100.0 µM 79% | [13]; at 100.0 µM 82%

CCCCCCCC/C=C\CCCCCCCCN
active: [16]; at 33.0 µM 98% | [16]; at 100.0 µM 97% | [2]; at 33.0 µM 96% | [2]; at 100.0 µM 97% | [3]; at 33.0 µM 99% | [3]; at 100.0 µM 98% | [4]; at 33.0 µM 96% | [4]; at 50.0 µM 91.2% | [4]; at 100.0 µM 96% | [5]; at 33.0 µM 98% | [5]; at 50.0 µM 92.5% | [5]; at 100.0 µM 98% | [6]; at 33.0 µM 97% | [6]; at 100.0 µM 97% | [7]; [18] 98% | [7]; at 50.0 µM 93% | [9]; [18] 96% | [9]; at 50.0 µM 90% | [10]; at 33.0 µM 97% | [10]; [18] 97% | [10]; at 50.0 µM 91% | [10]; at 100.0 µM 96% | [11]; at 33.0 µM 98% | [11]; at 100.0 µM 97% | [12]; at 33.0 µM 97% | [12]; at 100.0 µM 97% | [13]; at 33.0 µM 97% | [13]; at 100.0 µM 96% | [14]; at 50.0 µM 91.3% | [15]; at 33.0 µM 97% | [15]; at 100.0 µM 97%
inactive: [16]; at 1.2 µM 4% | [16]; at 3.7 µM 0% | [16]; at 11.0 µM -10% | [2]; at 1.2 µM 17% | [2]; at 3.7 µM 21% | [2]; at 11.0 µM 21% | [3]; at 1.2 µM 18% | [3]; at 3.7 µM 30% | [3]; at 11.0 µM 22% | [4]; at 1.2 µM -1% | [4]; at 3.7 µM -7% | [4]; [17] 30% | [4]; at 11.0 µM -15% | [4]; [18] 64% | [5]; at 1.2 µM 1% | [5]; at 3.7 µM 15% | [5]; [17] 45% | [5]; at 11.0 µM -18% | [5]; [18] 30% | [6]; at 1.2 µM -22% | [6]; at 3.7 µM -21% | [6]; at 11.0 µM -19% | [7]; [17] -68% | [9]; [17] 42% | [10]; at 1.2 µM 0% | [10]; at 3.7 µM 14% | [10]; [17] -10% | [10]; at 11.0 µM 14% | [11]; at 1.2 µM -7% | [11]; at 3.7 µM -1% | [11]; at 11.0 µM -24% | [12]; at 1.2 µM -16% | [12]; at 3.7 µM -16% | [12]; at 11.0 µM -17% | [13]; at 1.2 µM -3% | [13]; at 3.7 µM -11% | [13]; at 11.0 µM -15% | [14]; [17] 26% | [14]; [18] 27% | [15]; at 1.2 µM -1% | [15]; at 3.7 µM 7% | [15]; at 11.0 µM -13%
